Experimental data: ChEMBL document CHEMBL2218924, “A broad activity screen in support of a chemogenomic map for kinase signalling research and drug discovery” (Biochem J, 2013); call rule not given here

How the values were obtained:
[1] = molecular target: Ephrin type-A receptor 5 (Homo sapiens) (UniProt P54756); settings: at 1 µM
[2] = molecular target: Ephrin type-A receptor 7 (Homo sapiens) (UniProt Q15375); settings: at 1 µM
[3] = molecular target: Ephrin type-A receptor 7 (Homo sapiens) (UniProt Q15375); settings: at 10 µM
[4] = molecular target: T1, Ephrin type-B receptor 1 (Homo sapiens) (UniProt P54762); settings: at 1 µM
T1 sequence (whole entry): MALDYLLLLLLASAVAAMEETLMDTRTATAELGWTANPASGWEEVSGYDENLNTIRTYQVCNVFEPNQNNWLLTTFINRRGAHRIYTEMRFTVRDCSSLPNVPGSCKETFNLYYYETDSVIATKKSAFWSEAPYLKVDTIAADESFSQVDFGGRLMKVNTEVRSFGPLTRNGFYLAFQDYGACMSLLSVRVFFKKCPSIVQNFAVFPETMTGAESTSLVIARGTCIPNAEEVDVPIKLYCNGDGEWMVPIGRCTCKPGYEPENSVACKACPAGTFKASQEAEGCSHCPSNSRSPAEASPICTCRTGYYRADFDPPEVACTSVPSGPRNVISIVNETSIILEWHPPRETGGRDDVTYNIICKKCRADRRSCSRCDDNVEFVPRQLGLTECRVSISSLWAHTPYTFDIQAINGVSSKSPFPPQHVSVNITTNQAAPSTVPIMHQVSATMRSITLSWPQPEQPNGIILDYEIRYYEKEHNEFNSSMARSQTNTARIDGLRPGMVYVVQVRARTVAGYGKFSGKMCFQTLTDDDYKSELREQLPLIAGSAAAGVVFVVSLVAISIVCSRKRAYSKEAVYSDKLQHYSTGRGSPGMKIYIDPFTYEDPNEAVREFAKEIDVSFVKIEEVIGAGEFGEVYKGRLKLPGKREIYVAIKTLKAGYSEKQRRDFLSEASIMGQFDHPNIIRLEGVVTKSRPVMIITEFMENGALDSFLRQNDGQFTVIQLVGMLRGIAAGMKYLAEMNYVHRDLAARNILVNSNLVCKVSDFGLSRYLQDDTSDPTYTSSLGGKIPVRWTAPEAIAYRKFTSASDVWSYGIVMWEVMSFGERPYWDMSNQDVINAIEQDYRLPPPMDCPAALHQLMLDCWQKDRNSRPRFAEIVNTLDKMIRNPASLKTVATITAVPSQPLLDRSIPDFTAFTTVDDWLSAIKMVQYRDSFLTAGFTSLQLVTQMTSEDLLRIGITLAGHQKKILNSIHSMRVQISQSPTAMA

[5] = molecular target: T1, Ephrin type-B receptor 1 (Homo sapiens); settings: at 10 µM
[6] = molecular target: T2, Ephrin type-B receptor 3 (Homo sapiens) (UniProt P54753); settings: at 1 µM
T2 sequence (whole entry): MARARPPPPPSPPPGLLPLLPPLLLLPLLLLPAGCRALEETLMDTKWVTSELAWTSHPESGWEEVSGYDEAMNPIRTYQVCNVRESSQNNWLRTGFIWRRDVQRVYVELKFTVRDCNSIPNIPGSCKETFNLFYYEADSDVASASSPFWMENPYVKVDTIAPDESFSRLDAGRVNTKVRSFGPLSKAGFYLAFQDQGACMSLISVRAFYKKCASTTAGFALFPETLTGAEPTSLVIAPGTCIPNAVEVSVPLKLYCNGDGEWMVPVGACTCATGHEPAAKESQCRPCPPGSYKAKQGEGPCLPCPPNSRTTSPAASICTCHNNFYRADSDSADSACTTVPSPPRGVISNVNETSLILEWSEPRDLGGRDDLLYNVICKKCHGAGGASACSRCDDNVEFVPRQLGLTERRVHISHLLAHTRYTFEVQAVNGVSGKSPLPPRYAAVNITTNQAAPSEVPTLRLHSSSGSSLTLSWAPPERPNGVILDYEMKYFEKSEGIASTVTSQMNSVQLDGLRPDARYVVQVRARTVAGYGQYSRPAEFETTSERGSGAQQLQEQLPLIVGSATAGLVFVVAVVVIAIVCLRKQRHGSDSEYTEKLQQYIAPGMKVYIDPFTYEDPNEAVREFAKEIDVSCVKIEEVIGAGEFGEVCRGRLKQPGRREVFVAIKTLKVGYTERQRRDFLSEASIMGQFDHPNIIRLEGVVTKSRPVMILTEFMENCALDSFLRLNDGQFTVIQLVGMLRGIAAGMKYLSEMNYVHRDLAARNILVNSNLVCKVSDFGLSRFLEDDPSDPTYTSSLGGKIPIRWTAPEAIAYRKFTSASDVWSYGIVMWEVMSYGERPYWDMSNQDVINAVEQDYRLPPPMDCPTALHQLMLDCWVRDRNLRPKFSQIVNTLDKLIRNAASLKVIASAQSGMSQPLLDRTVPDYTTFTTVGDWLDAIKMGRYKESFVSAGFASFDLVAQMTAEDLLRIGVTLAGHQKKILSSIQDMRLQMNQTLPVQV

[7] = molecular target: T3, Ephrin type-B receptor 4 (Homo sapiens) (UniProt P54760); settings: at 1 µM
T3 sequence (whole entry): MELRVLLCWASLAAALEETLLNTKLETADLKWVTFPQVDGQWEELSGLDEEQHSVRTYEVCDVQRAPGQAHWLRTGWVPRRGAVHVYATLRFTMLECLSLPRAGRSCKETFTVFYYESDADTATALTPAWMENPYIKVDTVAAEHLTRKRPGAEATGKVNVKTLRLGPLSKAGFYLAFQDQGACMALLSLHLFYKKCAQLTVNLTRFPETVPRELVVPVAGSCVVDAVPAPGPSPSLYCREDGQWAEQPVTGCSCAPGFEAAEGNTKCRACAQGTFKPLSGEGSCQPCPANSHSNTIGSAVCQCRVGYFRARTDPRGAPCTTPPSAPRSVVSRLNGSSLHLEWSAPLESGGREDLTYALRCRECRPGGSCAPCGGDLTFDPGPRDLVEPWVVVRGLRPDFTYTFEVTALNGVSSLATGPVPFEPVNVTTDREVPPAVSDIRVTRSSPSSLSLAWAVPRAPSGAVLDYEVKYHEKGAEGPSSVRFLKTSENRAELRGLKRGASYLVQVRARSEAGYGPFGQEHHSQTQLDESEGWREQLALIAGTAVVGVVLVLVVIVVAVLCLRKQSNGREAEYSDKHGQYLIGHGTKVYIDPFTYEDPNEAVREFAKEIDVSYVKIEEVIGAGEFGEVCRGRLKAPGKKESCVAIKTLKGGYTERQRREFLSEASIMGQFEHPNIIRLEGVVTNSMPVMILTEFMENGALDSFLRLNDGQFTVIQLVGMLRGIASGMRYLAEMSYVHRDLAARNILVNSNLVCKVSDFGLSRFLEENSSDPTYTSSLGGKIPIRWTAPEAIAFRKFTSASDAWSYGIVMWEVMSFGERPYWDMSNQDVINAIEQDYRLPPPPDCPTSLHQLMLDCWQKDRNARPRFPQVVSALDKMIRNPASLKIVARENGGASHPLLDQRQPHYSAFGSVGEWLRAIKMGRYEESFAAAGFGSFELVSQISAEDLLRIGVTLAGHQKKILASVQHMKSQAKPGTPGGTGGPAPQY

[8] = molecular target: T3, Ephrin type-B receptor 4 (Homo sapiens); settings: at 10 µM
[9] = molecular target: Receptor tyrosine-protein kinase erbB-4 (Homo sapiens) (UniProt Q15303); settings: at 1 µM
Chain of Receptor tyrosine-protein kinase erbB-4 (Homo sapiens) (Q15303 whole entry): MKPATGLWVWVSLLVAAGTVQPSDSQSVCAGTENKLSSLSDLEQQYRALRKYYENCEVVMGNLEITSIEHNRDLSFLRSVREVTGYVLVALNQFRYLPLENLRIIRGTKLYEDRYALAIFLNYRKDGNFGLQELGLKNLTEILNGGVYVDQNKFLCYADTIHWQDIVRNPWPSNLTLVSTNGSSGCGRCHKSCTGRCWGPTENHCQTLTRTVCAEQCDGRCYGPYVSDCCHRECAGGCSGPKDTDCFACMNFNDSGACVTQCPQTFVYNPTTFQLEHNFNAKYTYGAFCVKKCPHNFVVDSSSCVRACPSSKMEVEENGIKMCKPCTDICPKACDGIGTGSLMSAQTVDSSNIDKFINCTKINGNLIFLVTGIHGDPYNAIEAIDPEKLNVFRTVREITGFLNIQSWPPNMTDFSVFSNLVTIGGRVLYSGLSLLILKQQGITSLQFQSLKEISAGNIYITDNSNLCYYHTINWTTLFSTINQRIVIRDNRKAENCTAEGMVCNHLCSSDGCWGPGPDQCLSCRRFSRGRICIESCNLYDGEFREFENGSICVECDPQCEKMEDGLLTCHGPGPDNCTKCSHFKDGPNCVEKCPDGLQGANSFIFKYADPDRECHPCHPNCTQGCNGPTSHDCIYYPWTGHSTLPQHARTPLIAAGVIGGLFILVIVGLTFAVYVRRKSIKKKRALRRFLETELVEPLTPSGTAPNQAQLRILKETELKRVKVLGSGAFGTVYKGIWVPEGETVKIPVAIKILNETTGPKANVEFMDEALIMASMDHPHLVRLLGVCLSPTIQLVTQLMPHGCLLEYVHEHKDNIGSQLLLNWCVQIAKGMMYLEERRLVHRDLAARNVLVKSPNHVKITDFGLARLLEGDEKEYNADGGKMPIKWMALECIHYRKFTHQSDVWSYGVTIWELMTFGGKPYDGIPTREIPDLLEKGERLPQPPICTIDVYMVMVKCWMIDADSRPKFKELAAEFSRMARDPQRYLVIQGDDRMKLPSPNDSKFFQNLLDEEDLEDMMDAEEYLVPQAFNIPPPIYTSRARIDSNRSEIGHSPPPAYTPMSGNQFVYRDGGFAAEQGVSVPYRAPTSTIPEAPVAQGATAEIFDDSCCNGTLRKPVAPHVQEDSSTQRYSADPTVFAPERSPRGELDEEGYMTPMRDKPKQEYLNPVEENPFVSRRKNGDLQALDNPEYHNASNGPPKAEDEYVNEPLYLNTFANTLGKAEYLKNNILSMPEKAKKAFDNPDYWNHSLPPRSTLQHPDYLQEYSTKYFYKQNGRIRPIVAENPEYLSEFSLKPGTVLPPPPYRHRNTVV

[10] = molecular target: Receptor tyrosine-protein kinase erbB-4 (Homo sapiens) (UniProt Q15303); settings: at 10 µM
[11] = molecular target: Focal adhesion kinase 1 (Homo sapiens) (UniProt Q05397); settings: at 1 µM
Chain of Focal adhesion kinase 1 (Homo sapiens) (Q05397 2-1052 limits assumed): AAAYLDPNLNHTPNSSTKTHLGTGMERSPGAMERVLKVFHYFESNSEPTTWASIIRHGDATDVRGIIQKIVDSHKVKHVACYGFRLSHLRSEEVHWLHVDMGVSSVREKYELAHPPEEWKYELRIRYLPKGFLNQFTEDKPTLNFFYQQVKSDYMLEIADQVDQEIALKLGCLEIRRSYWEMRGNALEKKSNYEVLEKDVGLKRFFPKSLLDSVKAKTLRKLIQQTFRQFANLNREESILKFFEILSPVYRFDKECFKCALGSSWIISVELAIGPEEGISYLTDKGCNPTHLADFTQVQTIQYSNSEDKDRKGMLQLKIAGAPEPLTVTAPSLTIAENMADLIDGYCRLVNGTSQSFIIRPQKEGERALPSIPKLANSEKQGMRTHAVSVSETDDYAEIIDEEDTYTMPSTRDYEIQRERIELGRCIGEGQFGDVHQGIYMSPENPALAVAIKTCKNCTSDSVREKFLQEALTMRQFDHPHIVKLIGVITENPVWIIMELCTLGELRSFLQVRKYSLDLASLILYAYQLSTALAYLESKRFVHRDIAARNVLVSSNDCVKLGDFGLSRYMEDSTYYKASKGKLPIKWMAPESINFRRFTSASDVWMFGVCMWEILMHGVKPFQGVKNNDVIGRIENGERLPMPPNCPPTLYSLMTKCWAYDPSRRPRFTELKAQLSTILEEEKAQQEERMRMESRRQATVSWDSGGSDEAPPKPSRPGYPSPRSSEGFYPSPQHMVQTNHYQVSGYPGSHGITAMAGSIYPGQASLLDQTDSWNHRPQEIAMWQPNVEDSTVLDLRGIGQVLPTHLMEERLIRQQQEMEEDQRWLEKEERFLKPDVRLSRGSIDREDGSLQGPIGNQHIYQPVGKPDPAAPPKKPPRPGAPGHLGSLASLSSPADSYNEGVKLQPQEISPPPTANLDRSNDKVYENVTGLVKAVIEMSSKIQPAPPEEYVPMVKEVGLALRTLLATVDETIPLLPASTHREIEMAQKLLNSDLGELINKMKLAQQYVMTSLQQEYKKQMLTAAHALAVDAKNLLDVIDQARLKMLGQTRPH

[12] = molecular target: T2, Ephrin type-B receptor 3 (Homo sapiens); settings: at 10 µM
[13] = molecular target: T4, Ephrin type-A receptor 3 (Homo sapiens) (UniProt P29320); settings: at 10 µM
T4 sequence (whole entry): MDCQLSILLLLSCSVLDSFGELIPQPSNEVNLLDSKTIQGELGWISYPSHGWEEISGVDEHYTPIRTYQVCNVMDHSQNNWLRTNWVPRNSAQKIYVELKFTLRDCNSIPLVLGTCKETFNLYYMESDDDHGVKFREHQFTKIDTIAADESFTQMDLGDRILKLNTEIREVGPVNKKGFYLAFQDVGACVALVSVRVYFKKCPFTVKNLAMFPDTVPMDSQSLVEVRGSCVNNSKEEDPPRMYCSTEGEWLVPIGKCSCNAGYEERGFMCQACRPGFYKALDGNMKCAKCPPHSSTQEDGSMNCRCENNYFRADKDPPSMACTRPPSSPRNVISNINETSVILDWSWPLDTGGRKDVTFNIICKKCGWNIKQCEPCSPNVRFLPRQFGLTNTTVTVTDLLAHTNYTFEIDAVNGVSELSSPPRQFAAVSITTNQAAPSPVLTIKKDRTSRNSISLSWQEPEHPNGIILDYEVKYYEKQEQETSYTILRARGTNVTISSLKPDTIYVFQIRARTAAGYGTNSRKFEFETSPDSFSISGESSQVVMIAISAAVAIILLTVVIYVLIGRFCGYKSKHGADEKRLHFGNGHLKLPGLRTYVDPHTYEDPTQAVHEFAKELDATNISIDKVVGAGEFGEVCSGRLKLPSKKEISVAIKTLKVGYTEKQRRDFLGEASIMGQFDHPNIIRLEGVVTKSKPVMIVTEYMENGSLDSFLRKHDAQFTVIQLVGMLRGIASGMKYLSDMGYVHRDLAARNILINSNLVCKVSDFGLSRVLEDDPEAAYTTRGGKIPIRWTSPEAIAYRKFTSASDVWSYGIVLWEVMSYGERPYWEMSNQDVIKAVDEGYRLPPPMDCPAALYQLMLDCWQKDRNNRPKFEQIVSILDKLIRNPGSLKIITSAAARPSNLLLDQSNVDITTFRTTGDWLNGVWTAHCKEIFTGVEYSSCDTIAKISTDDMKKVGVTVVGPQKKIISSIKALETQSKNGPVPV

[14] = molecular target: Ephrin type-A receptor 5 (Homo sapiens) (UniProt P54756); settings: at 10 µM

Chain of Ephrin type-A receptor 7 (Homo sapiens) (Q15375 28-998 limits assumed): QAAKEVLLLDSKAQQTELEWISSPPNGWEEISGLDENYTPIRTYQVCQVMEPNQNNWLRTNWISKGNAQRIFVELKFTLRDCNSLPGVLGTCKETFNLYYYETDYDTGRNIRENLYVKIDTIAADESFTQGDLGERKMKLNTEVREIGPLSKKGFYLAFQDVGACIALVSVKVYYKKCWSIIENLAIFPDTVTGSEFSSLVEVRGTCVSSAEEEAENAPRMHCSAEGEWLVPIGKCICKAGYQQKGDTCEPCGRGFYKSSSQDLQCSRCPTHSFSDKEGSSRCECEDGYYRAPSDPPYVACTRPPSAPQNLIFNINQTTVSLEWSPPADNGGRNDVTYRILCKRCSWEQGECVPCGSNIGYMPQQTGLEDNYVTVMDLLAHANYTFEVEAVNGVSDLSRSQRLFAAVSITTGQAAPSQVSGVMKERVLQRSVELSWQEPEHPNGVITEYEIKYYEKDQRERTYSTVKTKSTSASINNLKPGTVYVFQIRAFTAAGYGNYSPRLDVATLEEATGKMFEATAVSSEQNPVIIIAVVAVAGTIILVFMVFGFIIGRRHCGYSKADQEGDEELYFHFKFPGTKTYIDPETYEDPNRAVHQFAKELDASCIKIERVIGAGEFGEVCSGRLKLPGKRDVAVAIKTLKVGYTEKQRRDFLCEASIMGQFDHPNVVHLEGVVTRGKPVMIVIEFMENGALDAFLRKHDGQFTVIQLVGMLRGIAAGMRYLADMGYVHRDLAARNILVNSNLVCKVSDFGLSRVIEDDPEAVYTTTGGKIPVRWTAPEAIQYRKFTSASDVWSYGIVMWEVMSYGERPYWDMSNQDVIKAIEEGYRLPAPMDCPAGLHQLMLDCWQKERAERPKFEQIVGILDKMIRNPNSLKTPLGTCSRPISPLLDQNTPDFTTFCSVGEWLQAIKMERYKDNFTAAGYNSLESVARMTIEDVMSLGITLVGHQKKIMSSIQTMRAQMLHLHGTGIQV
Chain of Ephrin type-A receptor 5 (Homo sapiens) (P54756 whole entry): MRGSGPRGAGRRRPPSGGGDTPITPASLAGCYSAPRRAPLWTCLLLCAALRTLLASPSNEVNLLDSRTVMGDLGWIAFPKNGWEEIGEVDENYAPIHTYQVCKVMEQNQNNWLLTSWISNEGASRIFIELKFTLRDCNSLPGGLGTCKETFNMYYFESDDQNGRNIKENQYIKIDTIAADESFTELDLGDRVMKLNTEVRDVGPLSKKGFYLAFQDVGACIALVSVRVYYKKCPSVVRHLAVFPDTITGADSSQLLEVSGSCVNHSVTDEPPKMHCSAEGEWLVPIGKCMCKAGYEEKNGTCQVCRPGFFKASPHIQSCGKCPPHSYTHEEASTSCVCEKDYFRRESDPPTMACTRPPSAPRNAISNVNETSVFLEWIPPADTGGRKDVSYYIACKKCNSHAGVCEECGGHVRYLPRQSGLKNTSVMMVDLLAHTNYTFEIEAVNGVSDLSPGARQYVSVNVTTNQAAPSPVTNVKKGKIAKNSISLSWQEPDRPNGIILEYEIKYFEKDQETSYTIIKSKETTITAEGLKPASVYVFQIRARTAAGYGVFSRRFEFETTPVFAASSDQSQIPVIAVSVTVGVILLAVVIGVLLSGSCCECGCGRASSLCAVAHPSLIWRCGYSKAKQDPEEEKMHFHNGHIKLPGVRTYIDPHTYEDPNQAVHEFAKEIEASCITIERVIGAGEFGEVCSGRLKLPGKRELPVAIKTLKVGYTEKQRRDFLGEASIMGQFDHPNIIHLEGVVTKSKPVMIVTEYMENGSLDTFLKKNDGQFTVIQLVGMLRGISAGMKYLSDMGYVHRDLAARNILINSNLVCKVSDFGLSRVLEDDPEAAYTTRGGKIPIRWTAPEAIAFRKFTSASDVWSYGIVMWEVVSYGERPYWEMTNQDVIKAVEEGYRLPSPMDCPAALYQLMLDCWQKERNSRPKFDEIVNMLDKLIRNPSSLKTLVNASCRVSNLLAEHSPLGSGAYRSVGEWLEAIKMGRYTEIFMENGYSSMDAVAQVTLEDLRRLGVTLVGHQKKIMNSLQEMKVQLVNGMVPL

O=C(c1ccccc1)c1ccc(N2CCOCC2)cc1O
residual activity [1]: 118% | residual activity [2]: 79% | residual activity [3]: 86% | residual activity [4]: 96% | residual activity [5]: 95% | residual activity [6]: 115% (inactive) | residual activity [7]: 117% | residual activity [8]: 116% | residual activity [9]: 95% | residual activity [10]: 96% | residual activity [11]: 139%

O=C(Nc1ccc(Cl)cc1)c1ccccc1NCc1ccncc1
residual activity [12]: 125% | residual activity [7]: 117% | residual activity [8]: 131% | residual activity [11]: 143%

CCOC(=O)c1c(C)[nH]c(/C=C2\C(=O)Nc3ccccc32)c1C
residual activity [13]: 99% | residual activity [2]: 97% | residual activity [3]: 93% | residual activity [4]: 97% | residual activity [11]: 133%

Oc1cccc(-c2nc(N3CCOCC3)c3oc4ncccc4c3n2)c1
residual activity [1]: 98% | residual activity [14]: 124% | residual activity [4]: 95% | residual activity [6]: 116% (inactive) | residual activity [12]: 123% | residual activity [11]: 144%
